Test results: PubChem BioAssay (NCATS)
Results filed as inconclusive are left out. Unmarked numbers belong to inactive results. Active and inactive are the calls of the source. The call rests on the fitted dose curve; in most records, active means well fitted inhibition curve with a large enough effect; inconclusive means small, poorly fitted or top-dose-only effect; inactive means no such curve, though single readings can be large or run the other way. Where a SMILES comes first, the peptide text is derived from it. [ ]: non-standard residue; d: D form. ξ: configuration not given here. ξTyr(βOH) = NC(C(=O)O)C(O)c1ccc(O)cc1

Test: Primary fluorescence-based thiol-reactive (MSTI) qHTS assay for identification of artifact compounds. (AID 1845221); further: nearly all actives have a fitted effect of over 65% in size;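 on activity change, negative = thiol reactive: thiol-reactive compounds lower the probe fluorescence signal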
Conditions: MSTI thiol-reactivity probe, 1 h; series mostly up to 53.8 µM; activity change, negative = thiol reactive: at the top concentration
Excerpt: PI: Alexander Tropsha Ph.D.
UNC Eshelman School of Pharmacy
University of North Carolina, Chapel Hill, North Carolina
Hits from high-throughput screening (HTS) of chemical libraries are often false positives due to their interference with the assay detection technology. In response to this problem, we generated the largest publicly available library of chemical liabilities and developed a free webtool to predict HTS artifacts, both of which are described herein. More specifically, we generated, curated, and integrated HTS datasets for thiol reactivity, redox activity, and luciferase (firefly and nano) activity. Using these curated datasets, we developed and validated several Quantitative Structure-Interference Relationship (QSIR) models to predict nuisance behavior. […] These models were employed for virtual profiling of the National Center for Advancing Translational Science's (NCATS) in-house library, and 256 compounds for each assay were selected for the experimental validation of nuisance behavior. The BA for these external predictions ranged from 58 to 78% for compounds within the applicability domains of the models. […] The models developed in this study, along with aggregation models previously developed by our group (SCAM Detective) were implemented in "Liability Predictor," an online tool which may be used as part of chemical library design or for triaging HTS hits. Both the models and the curated datasets are publicly available at https://liability.mml.unc.edu/.
SEQUENCE No. (e.g., 1, 2, 3, etc.); […] (e.g., Cells, Incubation, Reagent, etc.); VALUE; DESCRIPTION.
1; Reagent; 4 uL; […].
2; Compounds and control; 16 nL; Kalypsis pin tool (Wako USA) equipped with a 1536-well pin head.
4; Detection; Fluorescence, ViewLux microplate reader, 525 nm excitation, 598 nm emission.
NOTES (numbers refer to Sequence numbers above)
1. Assays determining (E)-2-(4-mercaptostyryl)-1,3,3-trimethyl-3H-indol-1-ium (MSTI) reactivity were performed as previously described in the literature with modifications for the quick identification of compounds reacting with thiol. In brief, 4 uL of MSTI or positive control Acetyl-MSTI (final concentrations of 4 uM and 4 uM, respectively) in assay buffer (2% DMSO in 1X PBS pH 7.4) was dispensed into all wells of a 1536-well assay plate (solid-bottom black plate; Greiner Bio One, Monroe, NC).
2. A Wako Pin-tool (Wako Automation, Richmond, VA) was used to transfer 16 nL of compounds (consisting of 7-plates in qHTS format, final concentration range 18.3 nM to 114 uM) or control MLS001163887 (final concentration range 1.22 nM to 40 uM).
3. Plates were centrifuged (121xg, 15 seconds) and incubated for 1 hour at room temperature protected from light.
4. Samples were read for fluorescence (Ex/Em = 525(20)/598(25) nm) on a ViewLux CCD imager (PerkinElmer). Data were normalized to Acetyl-MSTI (0% activity) and MSTI (100% activity) and the resulting percent inhibition data were fitted to a 4-parameter Hill equation using NCATS in-house software.
Potency means the concentration at half of the fitted maximal effect.

Row | SMILES | activity change, negative = thiol reactive | Potency
1 | C[C@@H]1C(=O)O[C@H](C)[C@H]1C[C@@H](O)[C@](C)(O)[C@H]1CC[C@@]2(O)C3=CC(=O)[C@@H]4C[C@@H](O)[C@@H](O)C[C@]4(C)C3CC[C@]12C (stereo not given in full) | 22.4% [at 25.6 µM] | –
2 | C=C1C(O)C(OC(=O)c2ccccc2)C2C(C)(C(=O)O)CCCC2(C)C1CC/C(C)=C\CO (stereo not given) | 46.9% [at 25.6 µM] | –
3 | O=C(N[C@@H]1CC[C@@H](c2cccc(F)c2F)CN(CC(F)(F)F)C1=O)N1CCC(n2c(=O)[nH]c3ncccc32)CC1 | -2.92% | –
4 | COc1ccc(CC(=O)NCc2ccccc2-c2ccccc2C(=O)NCCc2cccnc2)cc1 | 35.9% | –
5 | CC(C)C1NC(=O)CNC(=O)C2CCCN2C(=O)C(Cc2c[nH]c3ccccc23)NC(=O)CNC(=O)C(C(O)c2ccc(O)cc2)NC(=O)CNC1=O (stereo not given) (cyclo(G[ξTyr(βOH)]GWPGV); configuration not given here) | -5.65% [at 25.6 µM] | –
6 | O=C(/C=C/c1ccc(O)cc1)OC[C@H]1O[C@@H](O/C(=C\c2ccccc2)C(=O)O)[C@H](O)[C@@H](O)[C@@H]1O | 27.3% [at 25.6 µM] | –
7 | COc1ccc(OC)c(C2C(C#N)=C(N)Oc3n[nH]c(-c4ccc5ccccc5c4)c32)c1 (stereo not given) | 1.43% | –
8 | C[C@@H]1O[C@@H](OC[C@H]2O[C@@H](OCc3ccccc3)[C@H](O)[C@@H](O)[C@@H]2O)[C@H](O)[C@H](O)[C@H]1O | – | 5.19 µM (active)
9 | COc1cnc(-n2cnc(C)n2)c2[nH]cc(C(=O)C(=O)N3CCN(C(=O)c4ccccc4)CC3)c12 | 34% | –
10 | O=C(/C=C/c1ccc(O)c(O)c1)O[C@H]1[C@H](OC2CCCCC2O)O[C@H](CO)[C@@H](O)[C@@H]1O (stereo not given in full) | – | 2.07 µM (active)
11 | C=C1CCC2C(C)(C)CC(O)CC2(C)C1CCC(C)CCOC(=O)CCC(=O)O (stereo not given) | -0.455% [at 25.6 µM] | –
12 | CCC(C)C(N)C(=O)NCCN1CCOCC1 (stereo not given) | -4.87% | –
13 | O=C(O)CCc1cccc(O)c1O[C@@H]1O[C@H](CO)[C@@H](O)[C@H](O)[C@H]1O | – | 14.7 µM (active)
14 | O=C(C1OC1/C=C/c1ccc2c(c1)OCO2)N1CCCCC1 (stereo not given) | -1.18% | –
15 | CC1(C)CC[C@]2(C(=O)O[C@@H]3O[C@H](CO)[C@@H](O)[C@H](O)[C@H]3O)CC[C@]3(C)C(=CCC4[C@@]5(C)CC[C@H](OC6OC(C(=O)O)C(OC7OC(CO)C(O)C(O)C7O)C(O)C6O)C(C)(C)C5CC[C@]43C)C2C1 (stereo not given in full) | 280% [at 11.5 µM] | –
16 | CC(=O)NCC1CN(c2ccc(-c3ccc(CNCc4cn[nH]n4)cc3)c(F)c2)C(=O)O1 (stereo not given) | 5.41% | –
17 | C=C1CCC2[C@@](C)(C(=O)O)CCC[C@@]2(C)[C@@H]1CCc1ccoc1 (stereo not given in full) | 130% | –
18 | CC(CNS(=O)(=O)C(C)C)c1ccc(-c2ccc(C#N)cc2)cc1 (stereo not given) | 177% | –
19 | COc1c2cc(c(O)c1OC)CCCCC(O)CCc1ccc(O)c-2c1 (stereo not given) | 43.4% | –
20 | COc1ccc(C2C(C(=O)O)C(C(=O)O)C2c2ccc(OC)cc2O[C@@H]2O[C@H](CO)[C@@H](O)[C@H](O)[C@H]2O)c(O[C@@H]2O[C@H](CO)[C@@H](O)[C@H](O)[C@H]2O)c1 (stereo not given in full) | – | 2.81 µM (active)

Row | SMILES | activity change, negative = thiol reactive | Potency
21 | CC(C)C[C@H](NC(=O)[C@@H]1O[C@H]1C(=O)O)C(=O)NCCCCN=C(N)N | 41.8% | –
22 | C/C=C/C=C/C=C/C(=O)O[C@@H]1[C@@H](OC)C2=C(C(=O)N(C(CCC(=O)O)C(=O)O)C2)[C@@]2(C)CCCC(C)(C)[C@H]12 (stereo not given in full) | 31.6% [at 25.6 µM] | –
23 | C/C(=C/CO)CC[C@H]1[C@]2(C)C[C@H](O)CC(C)(C)[C@H]2CC[C@]1(C)O | 9.88% | –
24 | C=C(C)[C@@H]1CC[C@]2(C(=O)O)CC[C@]3(C)[C@H](CCC4[C@@]5(C)CCC(=O)C(C)(C)C5C(O)C[C@]43C)C12 (stereo not given in full) | 38% [at 25.6 µM] | –
25 | N=C(N)c1ccc2nc(-c3cc(CC(=O)NC(CC(=O)O)C(=O)O)cc(-c4cc(S(N)(=O)=O)ccc4O)c3O)[nH]c2c1 (stereo not given) | – | 2.12 µM (active)
26 | C[C@@H]1O[C@@H](O[C@H]2[C@H](O)[C@@H](O)[C@H](OC[C@H]3O[C@@H](OC(=O)[C@]45CCC(C)(C)C[C@H]4C4=CCC6[C@@]7(C)C[C@@H](O)[C@H](O)[C@@](C)(CO)C7[C@H](O)C[C@@]6(C)[C@]4(C)CC5)[C@H](O)[C@@H](O)[C@@H]3O)O[C@@H]2CO)[C@H](O)[C@H](O)[C@H]1O (stereo not given in full) | 224% [at 11.5 µM] | –
27 | CC(C)N(CCCNC(=O)Nc1ccc(C(C)(C)C)cc1)C[C@H]1O[C@@H](n2ccc3c(N)ncnc32)[C@H](O)[C@@H]1O | 84.5% | –
28 | CC(=O)OC1CC2C(C)(C)C(=O)C=CC2(C)C2CC(=O)C3=C(CCC3C3=CC(O)OC3=O)C12C (stereo not given) | 40.1% [at 25.6 µM] | –
29 | COC(=O)[C@H](O)[C@H]1C(C)(C)[C@H](OC(C)=O)[C@@]2(O)C(=O)[C@]1(C)C1CC[C@]3(C)C(CC(=O)O[C@H]3c3ccoc3)[C@]13O[C@@H]32 (stereo not given in full) | -11.3% [at 25.6 µM] | –
30 | C/C=C(/C)C(=O)OC1CC(C)(C)CC2C3=CCC4C5(C)CCC(OC6OC(C)C(OC7OC(C(=O)O)C(O)C(OC8OC(CO)C(O)C(O)C8OC8OC(CO)C(O)C(O)C8O)C7O)C(O)C6O)C(C)(C)C5CCC4(C)C3(C)C(OC(=O)/C=C/C=C/C=C/CCC)C(OC(C)=O)C12CO (stereo not given) | 260% [at 11.5 µM] | –
31 | CCOc1nc2c(N)ncnc2n1CC | -19.1% | –
32 | CC(=O)/C=C/C1(O)C(C)CC(O[C@@H]2O[C@H](CO)[C@@H](O)[C@H](O)[C@H]2O)CC1(C)C (stereo not given in full) | – | 9.22 µM (active)
33 | C=CC(C)(C)C12Nc3c(ccc4c3OC(C)(C)C=C4)C1(O)CC1C(=O)N3CCCC3C(=O)N12 (stereo not given) | 4.33% [at 25.6 µM] | –
34 | CC(=O)O[C@H]1[C@H](O[C@H]2CC[C@]34C[C@]35CC[C@]3(C)[C@@H]([C@@]6(C)CC[C@@H](C(C)(C)O)O6)[C@@H](O)C[C@@]3(C)[C@@H]5C[C@H](O[C@@H]3O[C@H](CO)[C@@H](O)[C@H](O)[C@H]3O)[C@H]4C2(C)C)OC[C@@H](OC(C)=O)[C@@H]1O | 78.7% | –
35 | COC(=O)C(CC1CCCC1)c1ccc(S(C)(=O)=O)cc1 (stereo not given) | 22.1% | –
36 | NC(Cc1c[nH]c2ccc(O)cc12)C(=O)O (stereo not given) | – | 16.8 µM (active)
37 | CC(C)(O)C1CC=C(C(=O)OC[C@H]2O[C@@H](Oc3cc(C(=O)O)cc(O)c3O)[C@H](O)[C@@H](O)[C@@H]2O)CC1 (stereo not given in full) | – | 5.19 µM (active)
38 | CC1CC(O)/C=C/C(O)/C=C\C(=O)O1 (stereo not given) | -10.6% [at 85.7 µM] | –
39 | C[C@@H]1[C@H](O)[C@@H]2OC(=O)C3=C2[C@H](CCC3)[C@@]12C[C@@H](c1ccoc1)OC2=O | 6.14% | –
40 | CC1(C)CC[C@]2(C(=O)O[C@@H]3O[C@H](CO)[C@@H](O)[C@H](O)[C@H]3O)CC[C@]3(C)C(=CCC4[C@@]5(C)C[C@H](O)[C@H](O[C@@H]6OC[C@@H](O)[C@H](O)[C@H]6O)[C@@](C)(CO)C5CC[C@]43C)C2C1 (stereo not given in full) | 298% [at 11.5 µM] | –
